From ChEMBL document CHEMBL3988442, “University of Dundee, Small-Polar-MMV Screening Library” (2021)
Out of some 48,000 compounds screened, about 13,000 (27%) showed an effect of 50% or more. The list shows a part of the results.

These molecules were tested on Wolbachia pipientis (assay: Anti-Wolbachia Cell-Based Screen). Details: 5 µM.
Type: functional
Parameters: scale not given: in the data most compounds retested in dose-response had high values

Row | Compound | Percent Effect
1 | C1CCC(NCCN2CCOCC2)C1 | -5.882%
2 | O=C(O)CCc1cn(C2CCN(c3ncccc3Cl)CC2)nn1 | -1.723%
3 | C[C@@H]1CN(C(=O)CCc2cnn(C)c2)CC[C@@]1(O)C1CCOCC1 | -4.294%
4 | Cc1n[nH]c(C)c1-c1nccnc1CC1CCNC1 (configuration not stated) | 100.9%
5 | Cc1nc(C)c(C(=O)N2Cc3ccccc3OCC2Cn2ccnc2)o1 (configuration not stated) | -31.31%
6 | N[C@@H](Cc1c[nH]cn1)C(=O)N1CCC(Oc2ccc(Cl)cc2)CC1 | 129.2%
7 | CS(=O)(=O)Cc1nc(C2CC2)nn1-c1ccccn1 | -14.62%
8 | CCCn1ccnc1CN1CCc2[nH]cnc2C1Cc1ccccc1 (configuration not stated) | -1.947%
9 | Cc1cc(C)n(C2CCCN(C(=O)CCc3nccs3)C2)n1 (configuration not stated) | 95.16%
10 | Cc1ncccc1CNCC1COC2(CCCCC2)O1 (configuration not stated) | -0.2961%
11 | O=C(O)C(F)(F)F.O=C([C@H]1COC[C@H]2CN(C3CCCC3)C[C@H]21)N1CCCO1 | 3.277%
12 | CCn1cc(S(=O)(=O)N2CCCCCC2c2cc(C)no2)cn1 (configuration not stated) | 176.5%
13 | CN1C[C@@H](COCC2CC2)[C@H]2CCN(Cc3ccco3)CC[C@H]2C1=O.O=C(O)C(F)(F)F | -15.86%
14 | CN(Cc1nc(C2CC2)no1)C(=O)c1cccc(CC2CCNCC2)c1 | -25.8%
15 | c1ccc(Cc2noc(-c3ccc(NCC4CCCCO4)nc3)n2)cc1 (configuration not stated) | 127.1%
16 | Cc1ccc(C(O)CNC(=O)CCCc2ccccn2)o1 (configuration not stated) | -12.57%
17 | CC(=O)c1ccc(OCC(=O)NC(C)CCc2ccco2)cc1 (configuration not stated) | -8.021%
18 | CSc1nccc(N2C[C@@H]3CC[C@H](C2)N(CC2CCC2)C3=O)n1 | 23.13%
19 | COC(=O)CCN(CC1CCCO1)C(=O)CCc1ccc(OC)cc1 (configuration not stated) | -1.307%
20 | Cc1nnc(C(C)N(C)Cc2c(C)nn(-c3ccccc3)c2C)o1 (configuration not stated) | 2.363%
21 | O=C(CC1=CCCCC1)Nc1ccc(CN2C(=O)CCC2=O)cc1 | -15.48%
22 | COc1c(C2CCCN2C(=O)c2scnc2C)c(C)nn1C (configuration not stated) | 97.95%
23 | Cc1cccc2c1nc1n2[C@@H](CNC(=O)c2ccccn2)COC1 | -9.692%
24 | CC1CCCCN1c1nc2c(c(=O)[nH]1)CCN(Cc1ccccc1F)C2 (configuration not stated) | 109.6%
25 | COC1CCCN(Cc2nc(Cc3ccccc3F)no2)C1 (configuration not stated) | -1.199%
26 | O=C(O)C(F)(F)F.O=C(O)[C@]12CCCN(Cc3ccoc3)C[C@H]1CN(c1ncccn1)C2 | 0.4182%

Row | Compound | Percent Effect
27 | Cc1nc(NC(=O)COCC(F)(F)F)ccc1Br | 2.547%
28 | CC(C)c1cc(N2CCC(NS(C)(=O)=O)CC2)n2nccc2n1 | -0.6269%
29 | CN(C)c1ccc(C(=O)NCC2(O)CCOCC2)cc1 | -16.02%
30 | CC(C)c1nn(C)c(N(C)C)c1CNC1CCN(C2CC2)CC1.Cl | -24.68%
31 | COC(=O)c1ccc(-c2noc(CN(CCO)Cc3cccs3)n2)cc1 | 109.2%
32 | CCn1cc(CN2CCCN(C(=O)c3ccc(C)o3)CC2)cn1 | 126.6%
33 | O=C(CN1CCN(c2ccccc2F)CC1)Nc1ccc(Cl)cn1 | 4.247%
34 | CC(C)(C)c1cc(NC(=O)CN2CCCC2Cn2cccn2)on1 (configuration not stated) | 83.96%
35 | CCCc1noc(CCC(=O)N2CCCC(n3ccnc3C)C2)n1 (configuration not stated) | 4.516%
36 | O=C(NCc1nncn1C1CC1)C1(c2ccccc2)CCOCC1 | 1.62%
37 | O=C(O)C(F)(F)F.O=C([C@H]1CCCO1)N1CC[C@H](O)[C@@H]1Cc1ccncc1 | -12.15%
38 | Cn1cccc1C(=O)N[C@@H]1CN(Cc2ccsc2)[C@@H]2COC[C@@H]21.O=C(O)C(F)(F)F | -6.344%
39 | Cc1noc(C)c1CN1CCN(Cc2cccnc2)c2ncccc2C1.O=C(O)C(F)(F)F.O=C(O)C(F)(F)F.O=C(O)C(F)(F)F | -12.75%
40 | CN(C)C(=O)COCc1cncc2c1CCN(C1CCOCC1)C2.O=C(O)C(F)(F)F.O=C(O)C(F)(F)F | 119.4%
41 | Nc1nc(Cn2ccnc2-c2cc(CN3CCCC3)cs2)cs1 | 4.037%
42 | Cn1cccc1C(=O)NCc1cn2c(n1)CN(Cc1cccnc1)CC2.O=C(O)C(F)(F)F.O=C(O)C(F)(F)F | -5.868%
43 | CC(C)c1cccc(NC(=O)Cn2c(=O)n(C)c(=O)c3sccc32)c1 | 155.2%
44 | Cc1cc(NC(=O)CN2CCN(c3nccs3)C(C)C2)on1 (configuration not stated) | 108.7%
45 | CC(c1nc(C2CC2)no1)N1CCN(CCOCC(F)(F)F)CC1 (configuration not stated) | 15.62%
46 | CS(=O)(=O)CCCNc1cccc(COC2CCCCC2)c1 | 108.4%
47 | O=C(c1ccc[nH]1)N1CCN(C(c2ccccc2)C(F)(F)F)CC1 (configuration not stated) | -1.01%
48 | CC(CC#N)N(C)Cc1ccccc1F (configuration not stated) | 11.31%
49 | Cc1ccc(-c2nn3c(nc2=O)-c2ccccc2NC3C(=O)O)cc1C (configuration not stated) | -8.788%
50 | CN(C)c1ccccc1C(=O)N1CCCC(c2ccc(C(=O)O)cc2)C1 (configuration not stated) | 127.7%
51 | COCC1CN(C(=O)Nc2cc(Cl)ccc2F)CCO1 (configuration not stated) | -13.77%
52 | CCc1nccn1-c1cncc(C2CCCN2Cc2ccccn2)n1 (configuration not stated) | 112.2%

Row | Compound | Percent Effect
53 | Cc1ccc(F)c(C(=O)N2CCN(S(C)(=O)=O)[C@@H](C)C2)c1 | 7.436%
54 | CC(C(=O)N1CCOCC1)n1nc(-c2cccs2)cc(N)c1=O (configuration not stated) | 87.73%
55 | Cc1cnn(CC2CCCN2C(=O)c2cn(C)c3ccccc23)c1 (configuration not stated) | 141.3%
56 | Cc1ccc(CNC(=O)N2CCCCC2CCNS(C)(=O)=O)cc1 (configuration not stated) | -22.58%
57 | Cc1cc(C(=O)NC2(c3cccc(F)c3)CCOCC2)no1 | -27.95%
58 | CC(C)c1nc(/C=C/c2cnn(-c3ccc(Cl)cc3)c2)ncc1C(=O)O | -7.437%
59 | Cc1nccc(N2CCN(C3CCOCC3)CC(C(=O)N(C)C)C2)n1 (configuration not stated) | 164.8%
60 | CCCc1nc(C)cc(N2CCNC(C(=O)NC3CC3)C2)n1 (configuration not stated) | -8.099%
61 | N#Cc1cccc(N2CCCC3(C2)CN(c2ncc(F)cn2)CCO3)n1.O=C(O)C(F)(F)F (configuration not stated) | -18.06%
62 | CC(CC(=O)NS(C)(=O)=O)C1CCCCC1 (configuration not stated) | 81.01%
63 | O=C(Cc1cccc(F)c1)NCCNCc1ccco1 | -5.047%
64 | CS(=O)(=O)N1CCCC12CCCN(c1nccs1)C2 (configuration not stated) | 4.667%
65 | Cc1nccn1CCC(=O)N1CCCN(c2ccccc2)CC1 | 21.45%
66 | O=C(NC1CCCN(CCCc2ccccc2)C1)c1ccc(Cl)s1 (configuration not stated) | 85.82%
67 | CCN(C(=O)c1nc2c(s1)CCCN2C)C(C)C | 108.3%
68 | COc1ccccc1OCc1cc(C(=O)N2CCOCC2CO)n[nH]1 (configuration not stated) | -19.45%
69 | COC(=O)NCC(=O)N1CCC(Oc2cccc(C)c2)CC1 | -5.707%
70 | OC[C@H]1CCN(Cc2ccc3ccccc3n2)C[C@@H]1O | -11.71%
71 | CNC(=O)NC(=O)CN(CC(C)O)c1ccccc1 (configuration not stated) | 1.255%
72 | Cc1cnc2n(c1=O)CC(C(=O)Nc1cccc3cccnc13)CS2 (configuration not stated) | 0.1912%
73 | CCN1CCCC(CNC(=O)C2(c3cccc(Cl)c3)CC2)C1 (configuration not stated) | 3.483%
74 | CN1CCO[C@@H]2CN(C(=O)NCc3cccc(F)c3)CC[C@@H]2C1 | 89.36%
75 | CCN1CCC(N[C@@H]2CC[C@@H]2NC(=O)Cc2csc(C)n2)CC1 | 2.853%
76 | CC(NC(=O)N(C)Cc1ccsc1)c1ccc2c(c1)OCO2 (configuration not stated) | -7.719%
77 | NC(=O)c1cnc(NC2CCC(c3ccccc3)CC2)c(Cl)c1 (configuration not stated) | -13.17%
78 | Cc1cc(C)nc(NC2CC(=O)N(C)C2)n1 (configuration not stated) | -15.96%

Row | Compound | Percent Effect
79 | CSC(C)(C)CNC(=O)NCc1cccc(-n2cncn2)c1 | 2.602%
80 | CCc1ncncc1C(=O)Nc1ccc2ccn(CCN(C)C)c2c1 | -10.28%
81 | OC[C@@H](O)CN(CCC(F)(F)F)c1ncc(Br)cn1 | 8.436%
82 | Cc1cnn(CC(C)NCc2nc(-c3ccco3)no2)c1 (configuration not stated) | 2.799%
83 | CCS(=O)(=O)CCSc1ccc(Cl)cc1 | 82.02%
84 | FC(F)Oc1ccccc1CNCc1cc(Br)c2c(c1)OCO2 | 6.017%
85 | CN1N=C(C(=O)N(Cc2ccco2)C2CCCC2)CCC1=O | 120.9%
86 | CCCn1[nH]cc/c1=N\C(=O)CN1CCc2cnc(CC)nc2C1 | 1.642%
87 | Nc1c(N2CCCCC2)ncnc1N1CCOCC1 | 114.1%
88 | COc1ccc(CN2CC[C@@H](N)[C@@H](OC)C2)cc1Cn1cncn1 | 18.6%
89 | Cc1noc(C)c1C(C)NC(=O)N1CCCN(C(=O)c2ccsc2)CC1 (configuration not stated) | 6.672%
90 | Cc1ccc(N2CCCN(C(=O)c3cc(CC(C)C)n[nH]3)CC2)nn1 | 3.453%
91 | CC(C)N(C)Cc1cncc2c1CCN(C(=O)c1ccc[nH]1)C2.Cl.Cl | -17.08%
92 | CC1c2ncc(COCc3ccccn3)n2CCN1C1CCCC1.O=C(O)C(F)(F)F.O=C(O)C(F)(F)F (configuration not stated) | 16.64%
93 | CN1CCN(Cc2ccccc2CNC(=O)c2ccc(Br)cc2)CC1 | 1.874%
94 | CCN1CC2(CC1=O)CN(C(C)=O)CCN(C(=O)NC)C2 (configuration not stated) | 104.3%
95 | CCCc1cc(NCc2cc(C)on2)n2nccc2n1 | 18.67%
96 | O=C(CS(=O)(=O)c1ccc(Cl)cc1)NC1CCCc2ccccc21 (configuration not stated) | 1.396%
97 | CC(NCCc1nccn1Cc1ccccc1)c1cccs1 (configuration not stated) | 7.205%
98 | Cc1ccc2c(c1)C1(CCNCC1)CC2OCC1CC1 (configuration not stated) | 7.08%
99 | COc1ccc(-c2cn(CCn3c(C)cc(C)nc3=O)nn2)cn1 | 13.66%
100 | CCC(CC)n1ncc(C(=O)NS(=O)(=O)c2ccsc2)c1C | -0.139%
101 | Cc1ccc(S(=O)(=O)N2C[C@H](C3CC3)[C@@H](N)C2)cc1F | -0.3318%
102 | Cc1cc(CNC(=O)NCc2cccs2)ccc1S(C)(=O)=O | -12.59%
